Assay results reported in PubChem BioAssay (EPA / NIEHS).
Active and inactive are the calls of the source. How the source made its calls: active means hit-call score of the fitted dose curve at least 0.9, where 1 is the maximum; inactive means score below 0.9.

Assays:
Conditions in all cases: mRNA level, 48 h; actives raise or lower the signal
[1] = read-out: ABC Transporter (ABCB1), ABCB1 (gene 5243); test: LTEA_HepaRG_ABCB1: Life Technologies and Expression Analysis (LTEA) Assay for ABC Transporter (ABCB1) using HepaRG (AID 2283460)
Summary of the method: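 Differentiated human HepaRG cells, plated 48 h then switched to serum-free induction medium, were exposed in duplicate to eight half-log concentrations up to 100 uM in 0.5% DMSO for 48 h. ABCB1 mRNA was measured by TaqMan qRT-PCR, normalized to ACTB/GAPDH/POLR2A.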

[2] = read-out: growth arrest and DNA damage 45 (GADD45B), GADD45B (gene 4616); test: LTEA_HepaRG_GADD45B: Life Technologies and Expression Analysis (LTEA) Assay for growth arrest and DNA damage 45 (GADD45B) using HepaRG (AID 2283461)
Summary of the method: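 Human HepaRG monolayers receive chemicals for 48 h at eight half-log concentrations, highest 100 uM, in 0.5% DMSO. Expression is measured by TaqMan qRT-PCR and normalized to ACTB, GAPDH and POLR2A.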

[3] = read-out: ABC Transporter (ABCC3), ABCC3 (gene 8714); test: LTEA_HepaRG_ABCC3: Life Technologies and Expression Analysis (LTEA) Assay for ABC Transporter (ABCC3) using HepaRG (AID 2283462)
Summary of the method: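 Transcriptional change of ABCC3 in HepaRG after 48 h treatment, determined by qRT-PCR normalized to endogenous controls. Concentrations spanned eight half-log steps to 100 uM in 0.5% DMSO.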

[4] = read-out: ABC Transporter (ABCC2), ABCC2 (gene 1244); test: LTEA_HepaRG_ABCC2: Life Technologies and Expression Analysis (LTEA) Assay for ABC Transporter (ABCC2) using HepaRG (AID 2283464)
Summary of the method: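 After plating and 48 h culture, HepaRG medium is replaced with serum-free induction medium and chemicals are added (8 concentrations, max 100 uM, 0.5% DMSO) for 48 h. Total RNA then undergoes qRT-PCR for ABCC2 with housekeeping normalization.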

[5] = read-out: Broad substrate specificity ATP-binding cassette transporter ABCG2 (Homo sapiens) (UniProt Q9UNQ0); test: LTEA_HepaRG_ABCG2: Life Technologies and Expression Analysis (LTEA) Assay for ABC Transporter (ABCG2) using HepaRG (AID 2283465)
Summary of the method: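 Differentiated HepaRG cells in serum-free induction medium were exposed for 48 h, in duplicate, to eight half-log concentrations up to 100 uM in 0.5% DMSO. ABCG2 mRNA was measured by TaqMan qRT-PCR, normalized to ACTB, GAPDH and POLR2A, and fitted bidirectionally versus DMSO.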

[6] = read-out: ATP-citrate lyase (ACLY), ACLY (gene 47); test: LTEA_HepaRG_ACLY: Life Technologies and Expression Analysis (LTEA) Assay for ATP-citrate lyase (ACLY) using HepaRG (AID 2283466)
Summary of the method: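 Differentiated human HepaRG cells in serum-free induction medium exposed 48 h, in duplicate, to eight half-log concentrations from 100 uM top in 0.5% DMSO; ACLY mRNA measured by qRT-PCR, normalized to ACTB, GAPDH, POLR2A, fitted bidirectionally versus DMSO.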

[7] = read-out: Peroxisomal acyl-coenzyme A oxidase 1 (ACOX1) gene, ACOX1 (gene 51); test: LTEA_HepaRG_ACOX1: Life Technologies and Expression Analysis (LTEA) Assay for Peroxisomal acyl-coenzyme A oxidase 1 (ACOX1) gene using HepaRG (AID 2283467)
Summary of the method: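 Differentiated human HepaRG cells were exposed in duplicate for 48 h in serum-free induction medium to eight half-log concentrations up to 100 uM in 0.5% DMSO. ACOX1 mRNA was then quantified by TaqMan qRT-PCR, normalized to ACTB, GAPDH and POLR2A.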

[8] = read-out: Alkaline Phosphatase, Placental (ALPP) gene, ALPP (gene 250); test: LTEA_HepaRG_ALPP: Life Technologies and Expression Analysis (LTEA) Assay for Alkaline Phosphatase, Placental (ALPP) gene using HepaRG (AID 2283468)
Summary of the method: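 Using human liver HepaRG cells, chemicals are tested in duplicate over 48 h at half-log concentrations topping at 100 uM; phenobarbital 1 mM serves as induction control. ALPP mRNA change by qRT-PCR, bidirectional fit against vehicle.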

[9] = read-out: Bcl-2 (BAD) gene, BAD (gene 572); test: LTEA_HepaRG_BAD: Life Technologies and Expression Analysis (LTEA) Assay for Bcl-2 (BAD) gene using HepaRG (AID 2283469)
Summary of the method: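 Differentiated human HepaRG cells in serum-free induction medium were exposed in duplicate for 48 h to eight concentrations (top 100 uM, half-log steps, 0.5% DMSO). BAD mRNA was quantified by qRT-PCR normalised to ACTB, GAPDH and POLR2A, with bidirectional fitting versus DMSO.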

[10] = read-out: Bcl-2 (BAX) gene, BAX (gene 581); test: LTEA_HepaRG_BAX: Life Technologies and Expression Analysis (LTEA) Assay for Bcl-2 (BAX) gene using HepaRG (AID 2283470)
Summary of the method: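 Differentiated HepaRG cells exposed 48 h in serum-free induction medium, eight half-log concentrations from 100 uM, in duplicate, 0.5% DMSO vehicle. BAX mRNA by TaqMan qRT-PCR, normalised to ACTB, GAPDH and POLR2A.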

BCL2L11 (gene 10018) = test: LTEA_HepaRG_BCL2L11: Life Technologies and Expression Analysis (LTEA) Assay for Bcl-2 (BCL2L11) gene using HepaRG (AID 2283473)
Summary of the method: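 Human hepatic HepaRG cultures are treated 48 h with test chemicals (maximum 100 uM, 0.5% DMSO vehicle). Expression of BCL2L11 is measured by qRT-PCR against ACTB, GAPDH and POLR2A, with activity in either direction scored relative to vehicle.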

[11] = read-out: Apolipoprotein A-V (APOA5) gene, APOA5 (gene 116519); test: LTEA_HepaRG_APOA5: Life Technologies and Expression Analysis (LTEA) Assay for Apolipoprotein A-V (APOA5) gene using HepaRG (AID 2283474)
Summary of the method: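 Concentration-response of APOA5 expression in HepaRG: eight half-log doses to 100 uM, 48 h, qRT-PCR normalized to ACTB/GAPDH/POLR2A, bidirectional fitting with 0.5% DMSO as baseline.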

[12] = read-out: Apoptosis regulator Bcl-2 (Homo sapiens) (UniProt P10415); test: LTEA_HepaRG_BCL2: Life Technologies and Expression Analysis (LTEA) Assay for Bcl-2 gene using HepaRG (AID 2283475)
Summary of the method: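 Differentiated human HepaRG cells in serum-free induction medium exposed 48 h, in duplicate, to 8-point half-log series from 100 uM in 0.5% DMSO. BCL2 mRNA by qRT-PCR (TaqMan/Fluidigm), normalized to ACTB, GAPDH, POLR2A; bidirectional fit against DMSO.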

[13] = read-out: Bcl-2 (BID) gene, BID (gene 637); test: LTEA_HepaRG_BID: Life Technologies and Expression Analysis (LTEA) Assay for Bcl-2 (BID) gene using HepaRG (AID 2283476)
Summary of the method: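 Gene expression by qRT-PCR in HepaRG cells after 48 h exposure, duplicate wells, eight half-log concentrations topping at 100 uM in 0.5% DMSO. Normalized to ACTB, GAPDH, POLR2A; bidirectional fitting relative to DMSO.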

Caspase-3 (Homo sapiens) = Caspase-3 (Homo sapiens) (UniProt P42574); test: LTEA_HepaRG_CASP3: Life Technologies and Expression Analysis (LTEA) Assay for cysteine-aspartic acid protease (CASP3) using HepaRG (AID 2283477)
Sequence of Caspase-3 (Homo sapiens) (P42574 whole entry, looked up): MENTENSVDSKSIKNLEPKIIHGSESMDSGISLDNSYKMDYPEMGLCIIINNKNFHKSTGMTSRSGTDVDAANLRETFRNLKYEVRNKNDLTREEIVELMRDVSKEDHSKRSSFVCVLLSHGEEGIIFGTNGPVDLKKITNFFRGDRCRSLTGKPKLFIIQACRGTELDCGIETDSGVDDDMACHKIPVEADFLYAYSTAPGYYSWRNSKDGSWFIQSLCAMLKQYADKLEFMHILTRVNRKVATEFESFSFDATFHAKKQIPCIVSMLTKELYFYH
Summary of the method: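 Transcript-level assay: CASP3 mRNA in human HepaRG after 48 h treatment, eight half-log concentrations from 100 uM in 0.5% DMSO, quantified by qRT-PCR.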

[14] = read-out: Cytochrome P450 (CYP24A1), CYP24A1 (gene 1591); test: LTEA_HepaRG_CYP24A1: Life Technologies and Expression Analysis (LTEA) Assay for Cytochrome P450 (CYP24A1) using HepaRG (AID 2283478)
Summary of the method: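 Gene expression of CYP24A1 by TaqMan qRT-PCR in HepaRG after 48 h treatment, highest concentration 100 uM; activity fitted in both directions relative to DMSO vehicle.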

[15] = read-out: ABC Transporter (ABCB11), ABCB11 (gene 8647); test: LTEA_HepaRG_ABCB11: Life Technologies and Expression Analysis (LTEA) Assay for ABC Transporter (ABCB11) using HepaRG (AID 2283463)
Summary of the method: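 Differentiated human HepaRG cells were exposed for 48 h in serum-free induction medium to eight half-log concentrations up to 100 uM in 0.5% DMSO. ABCB11 mRNA was quantified by qRT-PCR, normalized to ACTB, GAPDH and POLR2A, and fitted bidirectionally versus DMSO.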

[16] = read-out: adenosine kinase (ADK) gene, ADK (gene 132); test: LTEA_HepaRG_ADK: Life Technologies and Expression Analysis (LTEA) Assay for adenosine kinase (ADK) gene using HepaRG (AID 2283471)
Summary of the method: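 Differentiated HepaRG cells dosed 48 h in serum-free induction medium, 0.5% DMSO vehicle, eight half-log concentrations from 100 uM, in duplicate. ADK mRNA by TaqMan qRT-PCR normalised to ACTB, GAPDH, POLR2A; bidirectional fit versus DMSO.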

[17] = read-out: Alpha-fetoprotein (AFP) gene, AFP (gene 174); test: LTEA_HepaRG_AFP: Life Technologies and Expression Analysis (LTEA) Assay for Alpha-fetoprotein (AFP) gene using HepaRG (AID 2283472)
Summary of the method: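 Differentiated human HepaRG cells exposed 48 h in serum-free induction medium, 8-point half-log series from 100 uM in 0.5% DMSO, duplicate. AFP mRNA by qRT-PCR, normalized to ACTB, GAPDH, POLR2A; bidirectional fit vs DMSO.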

[18] = read-out: Cytochrome P450 (CYP1A2), CYP1A2 (gene 1544); test: LTEA_HepaRG_CYP1A2: Life Technologies and Expression Analysis (LTEA) Assay for Cytochrome P450 (CYP1A2) using HepaRG (AID 2283479)
Summary of the method: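 In duplicate wells, HepaRG cultures maintained in 0.5% DMSO were treated 48 h across an 8-point, half-log series topping at 100 uM; phenobarbital (1 mM) served as induction control. Expression was read by qRT-PCR.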

Measured: AC50

Sequence of Broad substrate specificity ATP-binding cassette transporter ABCG2 (Homo sapiens) (Q9UNQ0 whole entry, looked up): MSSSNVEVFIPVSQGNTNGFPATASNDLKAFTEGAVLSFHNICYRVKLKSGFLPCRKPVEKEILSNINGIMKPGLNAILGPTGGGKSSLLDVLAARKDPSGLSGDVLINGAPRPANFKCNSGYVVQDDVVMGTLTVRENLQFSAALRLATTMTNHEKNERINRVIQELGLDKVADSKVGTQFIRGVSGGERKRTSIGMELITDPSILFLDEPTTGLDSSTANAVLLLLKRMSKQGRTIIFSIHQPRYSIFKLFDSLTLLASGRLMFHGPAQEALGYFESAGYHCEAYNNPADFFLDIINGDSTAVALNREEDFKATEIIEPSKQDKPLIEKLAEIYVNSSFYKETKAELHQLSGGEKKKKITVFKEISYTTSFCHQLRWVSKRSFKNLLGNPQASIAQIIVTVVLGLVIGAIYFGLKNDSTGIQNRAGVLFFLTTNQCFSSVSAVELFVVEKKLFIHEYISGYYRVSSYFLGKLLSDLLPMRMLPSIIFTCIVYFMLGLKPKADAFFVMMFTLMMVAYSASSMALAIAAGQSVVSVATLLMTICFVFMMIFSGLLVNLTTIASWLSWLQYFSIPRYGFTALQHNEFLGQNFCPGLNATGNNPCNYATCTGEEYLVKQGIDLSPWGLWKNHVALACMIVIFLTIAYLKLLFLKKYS
Sequence of Apoptosis regulator Bcl-2 (Homo sapiens) (P10415 whole entry, looked up): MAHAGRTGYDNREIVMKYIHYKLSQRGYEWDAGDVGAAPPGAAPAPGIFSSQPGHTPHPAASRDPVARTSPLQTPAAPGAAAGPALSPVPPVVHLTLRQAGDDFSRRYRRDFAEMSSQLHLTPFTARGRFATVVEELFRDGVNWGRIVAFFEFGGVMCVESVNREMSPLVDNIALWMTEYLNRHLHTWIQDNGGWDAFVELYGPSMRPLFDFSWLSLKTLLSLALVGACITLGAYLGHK

C1=Cc2cccc3cccc1c23
not listed: [15] | [16] | [17] | [18]
inactive: all other assays above

Cc1ccc(N)c(N)c1
active: [18] 38.3 µM
not listed: [3] | [4]
inactive: all other assays above

CC(C)N(Cc1ccccc1)C(=O)C(C)(C)C
not listed: [4] | [8] | [16]
inactive: all other assays above

c1ccc(NNc2ccccc2)cc1
active: [2] 50 µM | [18] 32.7 µM
not listed: [4] | [8] | [17]
inactive: all other assays above

CCN(CC)CCO
not listed: [4] | [16] | [17]
inactive: all other assays above
